# Assay results: ChEMBL document CHEMBL4513141, “CO-ADD screening of NIH (USA) - Clinical Collection” (2021)
# Results with a measured potency or affinity are listed apart.
# How the values were obtained:
# [1] = tested on: Klebsiella pneumoniae; conditions: Concentration 20 uM; ASSAY_TEST Inhibition of Bacterial Growth; detection method Absorption (OD600); MEDIA CAMHB; plate type 384well; NBS; CORNING #3640; time 18 hr
# [2] = tested on: Candida albicans; conditions: 20 µM
# [3] = tested on: Cryptococcus neoformans; conditions: Concentration 20 uM; ASSAY_TEST Inhibition of Fungal Growth; detection method Resazurin; Absorption (OD600-OD570); plate type 384well; NBS; CORNING #3640
Compound,Inhibition [1],Inhibition [2],Inhibition [3]
CS(=O)(=O)OCCCCOS(C)(=O)=O [BUSULFAN],14.59%,3.72%,-1.79%
COc1ccc(-c2oc3c(CC=C(C)C)c(O[C@@H]4O[C@H](CO)[C@@H](O)[C@H](O)[C@H]4O)cc(O)c3c(=O)c2O[C@@H]2O[C@@H](C)[C@H](O)[C@@H](O)[C@H]2O)cc1 [ICARIIN],1.41%,4.36%,0.11%
CC(=O)CCCCn1c(=O)c2c(ncn2C)n(C)c1=O [PENTOXIFYLLINE],12.41%,2.65%,-7.44%
CN(CCOc1ccc(CC2SC(=O)NC2=O)cc1)c1ccccn1.O=C(O)/C=C\C(=O)O (centres undefined) [ROSIGLITAZONE MALEATE],9.63%,0.75%,-9.6%
CCOC(=O)[C@@H](CCc1ccccc1)N[C@@H](C)C(=O)N1CCC[C@H]1C(=O)O.O=C(O)/C=C\C(=O)O,10.36%,0.69%,-1.23%
CCC(C)(C)/N=C(\NC#N)Nc1cccnc1,-0.95%,3.82%,-26.21%
CC(N)(Cc1ccc(O)c(O)c1)C(=O)O (stereo not drawn) [METHYLDOPA (RACEMIC)],2.57%,3.32%,7.73%
Nc1ncnc2c1ncn2[C@@H]1O[C@H](CO)[C@@H](O)[C@@H]1O [VIDARABINE],13.1%,4.29%,1.72%
CC(C)c1ccc2oc3nc(N)c(C(=O)O)cc3c(=O)c2c1 [AMLEXANOX],7.43%,8.26%,-1.01%
CC#C[C@]1(O)CC[C@H]2[C@@H]3CCC4=CC(=O)CCC4=C3[C@@H](c3ccc(N(C)C)cc3)C[C@@]21C [MIFEPRISTONE],3.7%,3.98%,-10.45%
NC(N)=Nc1nc(CSCC/C(N)=N/S(N)(=O)=O)cs1 [FAMOTIDINE],2.4%,3.01%,-2.8%
Cl.Clc1cccc(Cl)c1NC1=NCCN1 [CLONIDINE HYDROCHLORIDE],4.94%,3.3%,-10.31%
Cc1cccc(CN2CCN(C(c3ccccc3)c3ccc(Cl)cc3)CC2)c1.Cl.Cl (centres undefined),10.89%,1.13%,-13%
Clc1ccc2c(c1)C(N1CCNCC1)=Nc1ccccc1O2 [AMOXAPINE],12.52%,4.28%,-1.42%
CCCN1CCCC[C@H]1C(=O)Nc1c(C)cccc1C.Cl [ROPIVACAINE HYDROCHLORIDE],12.03%,3.24%,-6.59%
CN(C)CCCN1c2ccccc2Sc2ccc(Cl)cc21.Cl [CHLORPROMAZINE HYDROCHLORIDE],12.47%,0.59%,2.71%
CC[C@]1(O)C[C@@H]2CN(CCc3c([nH]c4ccccc34)[C@@](C(=O)OC)(c3cc4c(cc3OC)N(C)[C@H]3[C@@](O)(C(N)=O)[C@H](O)[C@]5(CC)C=CCN6CC[C@]43[C@@H]65)C2)C1.O=S(=O)(O)O [VINDESINE SULFATE],6.96%,3.45%,0.45%
CCCN(CCC)S(=O)(=O)c1ccc(C(=O)O)cc1 [PROBENECID],16.52%,–,-7.72%
CNCC(O)c1ccc(O)c(O)c1 (centres undefined) [RACEPINEPHRINE],12.35%,4.12%,-0.68%
CCOC(=O)[C@H](CCc1ccccc1)N[C@H]1CCc2ccccc2N(CC(=O)O)C1=O.Cl [BENAZEPRIL HYDROCHLORIDE],6.08%,3.12%,0.84%
Cc1ccc(N(CC2=NCCN2)c2cccc(O)c2)cc1 [PHENTOLAMINE],6.34%,2.06%,-2.31%
O=C1Nc2ccc(Cl)cc2[C@@](C#CC2CC2)(C(F)(F)F)O1 [EFAVIRENZ],-2.99%,3.86%,-5.8%
O=C([O-])Cc1ccccc1Nc1c(Cl)cccc1Cl.[Na+] [DICLOFENAC SODIUM],–,5.99%,1.05%
COc1ccc2c(c1)c(CC(=O)O)c(C)n2C(=O)c1ccc(Cl)cc1.O,8.34%,3.53%,1.93%
CC(C[N+](C)(C)C)OC(N)=O.[Cl-] (centres undefined) [BETHANECHOL CHLORIDE],8.32%,0.53%,0.14%
CN(C)C(=O)Oc1ccc[n+](C)c1.[Br-] [PYRIDOSTIGMINE BROMIDE],3.02%,1.97%,-8.97%
CCCCC1=NC2(CCCC2)C(=O)N1Cc1ccc(-c2ccccc2-c2nnn[nH]2)cc1 [IRBESARTAN],7.4%,-0.2%,0.28%
